From PubChem BioAssay (NCATS)
Inconclusive results are not listed. The source made the active and inactive calls. Unless noted, calls come from the whole dose curve; as a rule, active = well fitted curve in the direction sought with a large enough effect; inconclusive = small, poorly fitted or top-dose-only effect, or another doubt; inactive = no such curve, though single readings can be large; an effect the other way counts as inactive or inconclusive.

Tests used:
[1] = Primary qHTS for inhibitors of nuclear receptor binding SET domain protein 2 (NSD2) in an isogenic RCH-ACV NSD2 p.E1099K mutant (9B) (AID 1645876); note: potency is the fitted concentration of half-maximal effect; nearly all actives have a fitted effect of over 70% in size
[2] = Primary qHTS for inhibitors of nuclear receptor binding SET domain protein 2 (NSD2) in an RCH-ACV wild type WT cells (2C) (AID 1645877); note: potency is the fitted concentration of half-maximal effect; nearly all actives have a fitted effect of over 70% in size
[3] = target: Glutathione peroxidase 1 (Homo sapiens) (UniProt P07203); assay: Primary qHTS Assay for Inhibitors of Recombinant Selenoprotein Glutathione Peroxidase 1 (GPX1) (AID 1845191); note: % is set by controls: 0 for no effect and ±100 for the full control effect; nearly all actives have a fitted effect of over 65% in size
Method in brief: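 GPX1 10 nM, GR 100 nM, GSH 1 mM, NADPH 0.5 mM, CHP 0.5 mM (final). 30-min cpd preincubation, RT. Ex340/Em450 read t=0, t=15 min.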

[4] = target: Phospholipid hydroperoxide glutathione peroxidase GPX4 (Homo sapiens) (UniProt P36969); assay: Primary qHTS Assay for Inhibitors of Recombinant Selenoprotein Glutathione Peroxidase 4 (GPX4) (AID 1845192); details: outcome: dose series up to 50 µM unless noted; note: nearly all actives have a fitted effect of over 65% in size; for activity change, negative = inhibition: % is set by controls: 0 for no effect and ±100 for the full control effect
Method in brief: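 qHTS, GR-coupled: GPX4 200 nM + cpd 30 min RT → GSH 1 mM, NADPH 0.5 mM, GR 100 nM → CHP 0.5 mM start; fluor 340/450 at t0 and t15 min; no-enzyme wells as control.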

[5] = qHTS drug screen for cell cycle checkpoint inhibitors in PARPi-resistant BRCA-mutant ovarian cancer cell lines. (AID 1963452; calls by dose curve); details: PEO1/OlaR viability, CellTiter-Glo luminescence, 96 h, stronger effect = lower value
Method in brief: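 PEO1, PEO4 and PEO1/OlaR ovarian cancer cells, 600 per well, exposed 96 h at 37C to a dilution series. Viability read by CellTiter-Glo luminescence, normalized to DMSO and empty wells; activity summarized as Z-AUC.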

[6] = qHTS assay to identify inhibitors of the type 1 interferon - major histocompatibility complex class I in skeletal muscle: Counter screen cell viability and HiBit confirmation (AID 1347412); details: iHSKM muscle cells + IFN-b, HiBiT or CellTiter-Glo, 24 h, at 45.9 µM (top of the series); note: % is set by controls: 0 for no effect and ±100 for the full control effect; nearly all actives have a fitted effect of over 60% in size
Method in brief: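 Human myoblast knock-in line, 4.0 ng/ml IFN-beta stimulation, 24 h compound treatment. Endpoints: HiBiT lytic luminescence (HLA-B level) and CellTiter Glo (ATP). Dosing 12 concentrations, 3-fold steps, 46 uM highest final.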

[7] = Validation of Assay for Modulators of Lamin A Splicing (AID 1459; active = well fitted curve in the direction sought with a large enough effect in the signal ratio; the % refers to the signal ratio;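 note: cells exposed to compound for two days before reading; 0% is about no effect; ratio rise marks activators and ratio drop marks inhibitors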)
Method in brief: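 Dual-reporter HeLa S3 line (lamin A-EGFP minigene, DsRed2) treated with compounds 48 hrs, 0.5% DMSO final. Endpoint: EGFP/DsRed2 total intensity ratio from laser-scanning microplate cytometry.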

[8] = qHTS Assay for Lipid Storage Modulators (AID 1519; calls by dose curve; for activity change, negative = inhibition: % is set by controls: 0 for no effect and ±100 for the full control effect); details: Drosophila S3 cells, BODIPY lipid droplet/cell ratio, laser cytometry, cells loaded with oleic acid
Method in brief: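 Cells seeded at 5,000 per well were treated with compounds over a concentration series and loaded with oleic acid (400 uM, as added). Lipid droplet fluorescence (488 nm excitation, 500-530 nm channel) was read by laser-scanning cytometry and normalized to 20 uM Triacsin C.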

[9] = target: DNA repair nuclease/redox regulator APEX1 (Homo sapiens) (UniProt P27695); assay: qHTS Validation Assay for Inhibitors of the Human Apurinic/apyrimidinic Endonuclease 1 (APE1) (AID 1705;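 note: TAMRA fluorescence gain over two minutes as APE1 cuts a quenched THF abasic duplex; % is set by controls: 0 for no effect and ±100 for the full control effect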)
Method in brief: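 Substrate: 50 nM final fluorophore/quencher THF-abasic duplex. Enzyme preincubated with compounds 15 min, RT. Progress derived from fluorescence difference, third minus first kinetic read.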

[10] = Counterscreen for APE1 Inhibitors: Fluorescent Dye Displacement Validation Assay (AID 1707);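 note: plate controls were ThO with dsDNA and no compound for no effect and ThO without dsDNA for full effect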
Method in brief: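 Loss of Thiazole Orange fluorescence marks promiscuous DNA binders. The dye (250 nM) is mixed with 50 nM abasic-site dsDNA in pH7.5 Tris buffer containing MgCl2, then compounds are added and emission is read once.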

[11] = target: Endonuclease 4 (Escherichia coli (strain K12)) (UniProt P0A6C1); assay: Counterscreen for APE1 Inhibitors: qHTS Validation Assay for Inhibitors of Endonuclease IV (AID 1708); note: % is set by controls: 0 for no effect and ±100 for the full control effect
Method in brief: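 Enzyme (2 nM) + compound, 15 min RT; add 50 nM TAMRA/BHQ-2 THF-site dsDNA; kinetic read ex525/em598, 3 reads/60 s; activity = read 3 − read 1. Buffer Tris pH 7.5, 50 mM NaCl, 2 mM MgCl2, DTT, Tween-20.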

[12] = qHTS for differential inhibitors of proliferation of Plasmodium falciparum line Dd2 (AID 1882); details: Potency: Plasmodium falciparum Dd2 proliferation inhibition; note: potency is the fitted concentration of half-maximal effect; nearly all actives have a fitted effect of over 65% in size
Method in brief: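 SYBR Green DNA fluorescence (ex 485, em 535 nm) after overnight lysis quantifies parasite growth; compound exposure lasted 72 h at 37 C on infected red cells at 2.5% hematocrit, 0.3% parasitemia (final). Artemisinin 0.29 uM and vehicle wells define normalization.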

[13] = target: ATP-dependent DNA helicase Q1 (Homo sapiens) (UniProt P46063); assay: qHTS Validation Assay for Inhibitors of RecQ-Like Dna Helicase 1 (RECQ1) (AID 2353);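 note: plate controls were DMSO vehicle for no effect and enzyme-free control for full effect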
Method in brief: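 RECQ1T1 50 nM; forked duplex (20 bp + 30-nt ss tails) 200 nM, ATP 2 mM final; pH 8.0, 2 mM MgCl2, 2.5 ug/ml poly(dI-dC); 15 min compound preincubation; discontinuous kinetic read over 2 h at RT.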

[14] = Validation screen for small molecules that induce DNA re-replication in MCF 10A normal breast cells (AID 463097); note: 0% is about no effect; nearly all actives have a fitted effect of over 60% in size
Method in brief: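 Following 48 hr compound incubation (37 C, 5% CO2), MCF 10A cells receive Hoechst for 40 min at 37 C. Nuclei are then scanned (excitation 405 nm, emission 500-530 nm) for total fluorescence intensity.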

[15] = target: M-phase phosphoprotein 8 (Homo sapiens) (UniProt Q99549); assay: qHTS Validation Assay for Inhibitors for MPP8 Chromodomain Interactions with Methylated Histone Tails (AID 488949);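 note: 50 nM MPP8 with 50 nM peptide preformed then compounds added for 30 min; AlphaScreen signal from MPP8 chromodomain bound to biotinylated H3K9me3 peptide; top concentration of the series differs between compounds; % is set by controls: 0 for no effect and ±100 for the full control effect; nearly all actives have a fitted effect of over 55% in size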
Method in brief: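 Chemiluminescent proximity assay: histidine-tag capture via nickel acceptor beads, biotin peptide via streptavidin donor beads. Protein and peptide each at 50 nM, pH 7.4, with 30 min incubations at room temperature for complex formation, compound exposure and bead binding.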

[16] = target: Transient receptor potential cation channel subfamily V member 1 (Homo sapiens) (UniProt Q8NER1); assay: HTS Assay for Compounds that Act as Enhancers of the Vanilloid Receptor 1 (AID 488979); note: 0% is about no effect
Method in brief: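 TRPV1-expressing cells loaded with Fluo-8 calcium dye; compounds added and calcium influx read kinetically for 3 min (agonist phase), then capsaicin at EC20 added and read 2 min more for enhancement. Fluorescence ex 480/em 520 nm.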

[17] = target: Thyrotropin receptor (Homo sapiens) (UniProt P16473); assay: qHTS Assay for Antagonists of the Thyroid Stimulating Hormone Receptor (AID 488980); note: 0% is about no effect
Method in brief: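 Inhibition of TSH-stimulated cAMP accumulation was quantified by homogeneous time-resolved FRET in TSHR-transfected HEK293 cells. Agonist: TSH, 4 nM final (EC80).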

[18] = target: Galactokinase (Homo sapiens) (UniProt P51570); assay: qHTS Validation Assay for Inhibitors of Human Galactokinase (GALK) (AID 493189); note: 0% is about no effect
Method in brief: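 Enzyme activity is inferred from ATP consumption: human GALK phosphorylates galactose (100 uM) using 35 uM ATP for 1 h at room temperature, and luciferase-based Kinase-Glo Plus reports unconsumed ATP.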

[19] = Validation screen for small molecules that induce DNA re-replication in SW480 colon adenocarcinoma cells (AID 504364); note: 0% is about no effect
Method in brief: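 Image-based DNA content read-out: Hoechst stain 40 min, total nuclear fluorescence intensity (ex 405 nm, em 500-530 nm) after 48 h compound exposure of 250 SW480 cells/well at 37 C, 5% CO2, versus DMSO vehicle.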

[20] = measured here: PEO1 parental Z-AUC

Sequence of Phospholipid hydroperoxide glutathione peroxidase GPX4 (Homo sapiens) (P36969 whole entry, looked up): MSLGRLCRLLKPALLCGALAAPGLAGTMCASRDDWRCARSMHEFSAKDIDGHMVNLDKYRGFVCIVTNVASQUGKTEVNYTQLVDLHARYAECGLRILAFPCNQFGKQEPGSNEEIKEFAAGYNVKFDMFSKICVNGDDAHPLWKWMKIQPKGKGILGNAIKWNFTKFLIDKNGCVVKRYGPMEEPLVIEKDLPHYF
Sequence of Glutathione peroxidase 1 (Homo sapiens) (P07203 whole entry, looked up): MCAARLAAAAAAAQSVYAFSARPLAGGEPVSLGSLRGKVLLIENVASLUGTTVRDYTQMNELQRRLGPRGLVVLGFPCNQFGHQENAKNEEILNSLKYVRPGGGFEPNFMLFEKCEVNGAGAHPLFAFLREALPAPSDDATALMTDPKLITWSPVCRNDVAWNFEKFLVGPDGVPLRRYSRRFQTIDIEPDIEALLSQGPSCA
Sequence of Galactokinase (Homo sapiens) (P51570 whole entry, looked up): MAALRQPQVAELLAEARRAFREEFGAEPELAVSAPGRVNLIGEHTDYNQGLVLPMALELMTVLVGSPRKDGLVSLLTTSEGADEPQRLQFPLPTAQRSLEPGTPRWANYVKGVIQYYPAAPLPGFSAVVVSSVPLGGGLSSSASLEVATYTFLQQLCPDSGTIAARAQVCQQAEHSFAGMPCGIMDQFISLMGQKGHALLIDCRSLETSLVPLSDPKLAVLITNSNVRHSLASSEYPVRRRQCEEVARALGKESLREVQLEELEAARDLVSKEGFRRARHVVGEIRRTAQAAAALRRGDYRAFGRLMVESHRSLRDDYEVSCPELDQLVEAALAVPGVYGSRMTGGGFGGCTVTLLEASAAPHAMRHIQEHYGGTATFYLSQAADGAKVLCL
Sequence of ATP-dependent DNA helicase Q1 (Homo sapiens) (P46063 whole entry, looked up): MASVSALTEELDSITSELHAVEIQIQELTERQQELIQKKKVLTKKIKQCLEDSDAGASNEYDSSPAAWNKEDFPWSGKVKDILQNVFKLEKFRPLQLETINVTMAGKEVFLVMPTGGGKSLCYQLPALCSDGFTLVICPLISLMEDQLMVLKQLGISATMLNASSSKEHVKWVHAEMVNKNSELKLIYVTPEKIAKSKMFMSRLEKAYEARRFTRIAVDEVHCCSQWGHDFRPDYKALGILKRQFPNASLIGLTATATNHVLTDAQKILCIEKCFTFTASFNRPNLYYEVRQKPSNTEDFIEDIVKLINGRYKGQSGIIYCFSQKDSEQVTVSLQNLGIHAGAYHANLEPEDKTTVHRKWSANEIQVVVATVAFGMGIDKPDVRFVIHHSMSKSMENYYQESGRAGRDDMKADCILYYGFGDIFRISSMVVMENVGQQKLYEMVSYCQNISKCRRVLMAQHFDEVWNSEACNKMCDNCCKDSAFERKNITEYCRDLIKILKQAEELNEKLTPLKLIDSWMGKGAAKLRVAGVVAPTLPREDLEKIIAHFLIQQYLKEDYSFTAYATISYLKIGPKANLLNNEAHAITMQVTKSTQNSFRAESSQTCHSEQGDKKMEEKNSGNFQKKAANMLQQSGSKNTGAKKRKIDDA
Sequence of Transient receptor potential cation channel subfamily V member 1 (Homo sapiens) (Q8NER1 whole entry, looked up): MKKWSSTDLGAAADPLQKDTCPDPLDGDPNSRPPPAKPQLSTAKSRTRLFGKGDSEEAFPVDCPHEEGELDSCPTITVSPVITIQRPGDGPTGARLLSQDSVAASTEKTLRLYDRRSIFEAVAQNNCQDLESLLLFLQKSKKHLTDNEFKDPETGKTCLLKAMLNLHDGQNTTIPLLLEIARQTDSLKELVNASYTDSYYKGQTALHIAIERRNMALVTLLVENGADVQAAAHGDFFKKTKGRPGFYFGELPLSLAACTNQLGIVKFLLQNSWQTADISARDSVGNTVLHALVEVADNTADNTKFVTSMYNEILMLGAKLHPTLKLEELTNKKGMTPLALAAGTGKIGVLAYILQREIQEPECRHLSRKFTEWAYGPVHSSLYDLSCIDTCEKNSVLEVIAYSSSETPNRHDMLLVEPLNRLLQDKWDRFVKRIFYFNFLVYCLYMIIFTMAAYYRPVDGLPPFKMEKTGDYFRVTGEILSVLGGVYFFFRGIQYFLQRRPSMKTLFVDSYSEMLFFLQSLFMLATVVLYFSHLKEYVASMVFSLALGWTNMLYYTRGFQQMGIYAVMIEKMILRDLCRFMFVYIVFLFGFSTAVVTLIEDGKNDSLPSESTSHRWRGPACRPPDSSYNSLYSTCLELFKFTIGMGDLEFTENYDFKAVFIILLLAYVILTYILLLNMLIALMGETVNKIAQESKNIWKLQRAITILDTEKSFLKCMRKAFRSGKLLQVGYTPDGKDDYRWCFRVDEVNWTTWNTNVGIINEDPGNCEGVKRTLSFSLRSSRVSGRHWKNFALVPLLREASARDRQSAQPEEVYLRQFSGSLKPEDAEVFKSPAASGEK
Sequence of M-phase phosphoprotein 8 (Homo sapiens) (Q99549 whole entry, looked up): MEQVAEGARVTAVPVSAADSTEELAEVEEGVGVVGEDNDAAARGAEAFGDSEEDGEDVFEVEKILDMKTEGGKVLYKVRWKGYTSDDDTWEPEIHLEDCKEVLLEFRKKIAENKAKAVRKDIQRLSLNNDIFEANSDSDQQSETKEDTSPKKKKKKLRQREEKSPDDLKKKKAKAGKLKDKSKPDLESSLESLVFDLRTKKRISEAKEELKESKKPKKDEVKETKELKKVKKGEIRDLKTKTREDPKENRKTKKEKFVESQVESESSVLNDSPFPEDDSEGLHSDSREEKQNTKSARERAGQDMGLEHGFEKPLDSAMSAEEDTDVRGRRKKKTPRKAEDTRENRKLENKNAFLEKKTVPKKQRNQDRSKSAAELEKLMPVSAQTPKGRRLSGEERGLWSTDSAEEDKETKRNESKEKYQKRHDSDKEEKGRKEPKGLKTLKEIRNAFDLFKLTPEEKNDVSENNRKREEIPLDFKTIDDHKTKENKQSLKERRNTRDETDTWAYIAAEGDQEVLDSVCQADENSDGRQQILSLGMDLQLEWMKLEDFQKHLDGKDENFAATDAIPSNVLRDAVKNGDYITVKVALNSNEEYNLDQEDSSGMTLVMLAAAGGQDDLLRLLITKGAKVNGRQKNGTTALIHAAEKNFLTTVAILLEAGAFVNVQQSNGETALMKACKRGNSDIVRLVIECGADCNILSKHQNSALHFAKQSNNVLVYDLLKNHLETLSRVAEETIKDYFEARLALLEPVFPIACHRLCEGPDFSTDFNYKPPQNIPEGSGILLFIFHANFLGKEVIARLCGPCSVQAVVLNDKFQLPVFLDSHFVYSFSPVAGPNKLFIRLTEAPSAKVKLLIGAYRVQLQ
Sequence of DNA repair nuclease/redox regulator APEX1 (Homo sapiens) (P27695 whole entry, looked up): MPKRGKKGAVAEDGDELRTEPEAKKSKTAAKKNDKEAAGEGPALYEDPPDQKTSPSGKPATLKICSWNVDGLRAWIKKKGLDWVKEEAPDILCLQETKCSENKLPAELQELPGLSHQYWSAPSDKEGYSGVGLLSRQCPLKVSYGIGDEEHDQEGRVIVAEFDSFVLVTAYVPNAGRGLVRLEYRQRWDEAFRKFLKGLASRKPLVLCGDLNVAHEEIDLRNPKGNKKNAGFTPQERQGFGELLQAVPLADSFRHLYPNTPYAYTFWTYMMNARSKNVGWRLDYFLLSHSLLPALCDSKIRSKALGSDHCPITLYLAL
Sequence of Thyrotropin receptor (Homo sapiens) (P16473 whole entry, looked up): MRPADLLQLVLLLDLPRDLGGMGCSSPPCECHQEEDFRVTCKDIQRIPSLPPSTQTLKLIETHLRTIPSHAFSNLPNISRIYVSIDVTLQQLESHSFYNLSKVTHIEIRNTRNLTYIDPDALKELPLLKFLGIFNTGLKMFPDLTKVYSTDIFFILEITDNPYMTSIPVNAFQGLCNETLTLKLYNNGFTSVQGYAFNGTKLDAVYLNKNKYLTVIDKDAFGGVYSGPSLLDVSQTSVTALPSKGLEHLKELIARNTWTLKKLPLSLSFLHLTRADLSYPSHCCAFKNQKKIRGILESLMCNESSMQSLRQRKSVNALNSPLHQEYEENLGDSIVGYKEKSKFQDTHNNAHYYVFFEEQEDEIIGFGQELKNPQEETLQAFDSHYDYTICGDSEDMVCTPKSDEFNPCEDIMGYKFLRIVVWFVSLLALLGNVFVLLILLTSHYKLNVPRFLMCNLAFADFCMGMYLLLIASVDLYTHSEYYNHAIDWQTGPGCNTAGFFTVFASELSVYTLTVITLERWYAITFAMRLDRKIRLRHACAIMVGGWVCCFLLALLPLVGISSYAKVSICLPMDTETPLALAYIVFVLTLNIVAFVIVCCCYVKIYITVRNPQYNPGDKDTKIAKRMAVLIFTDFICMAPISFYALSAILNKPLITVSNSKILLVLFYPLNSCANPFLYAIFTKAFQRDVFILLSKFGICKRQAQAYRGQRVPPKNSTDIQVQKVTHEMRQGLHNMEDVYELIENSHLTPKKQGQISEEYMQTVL

## Nc1nc2c(c(=O)[nH]1)N1CN(c3ccc(C(=O)N[C@@H](CCC(=O)O)C(=O)O)cc3)CC1CN2 (stereo partly specified)
[1]
  Potency: 0.833 µM (active)
[2]
  Potency: 0.742 µM (active)
[3]
  Potency: inactive
[4]
  Potency: inactive
[5]
  Z-AUC: -1.54 (inactive)
[5]; [20]
  Z-AUC: -1.06
[5]; measured here: PEO4 Z-AUC
  Z-AUC: -0.345
[6]; Viability
  activity change, negative = inhibition: -12% (inactive)

## N=C(N)SCCc1cccc(CCSC(=N)N)c1
[7]
  outcome: inactive
[8]; at 57.5 µM (top of the series)
  activity change, negative = inhibition: 1.43% (inactive)
[8]; measured here: cell count channel max response
  max response: -17.4%
[8]; measured here: lipid channel max response
  max response: -13.1%
[9]
  Potency: inactive
[10]
  Potency: inactive
[11]
  outcome: inactive
[12]
  Potency: 7.08 µM (active)
[13]
  Potency: inactive
[14]
  outcome: inactive
[15]
  Potency: inactive
[16]
  outcome: inactive
[17]
  outcome: inactive
[18]
  outcome: inactive
[19]
  outcome: inactive

## C=CCN(/C=C1\C(=O)O[C@@H](COC)[C@]2(C)C1=C(O)C(=O)C1=C2[C@@H](OC(C)=O)C[C@]2(C)C(=O)CC[C@H]12)CC=C
[1]
  Potency: 10.5 µM (active)
[2]
  Potency: 8.33 µM (active)
[3]
  Potency: inactive
[4]
  Potency: inactive
[5]
  Z-AUC: -0.265 (inactive)
[5]; [20]
  Z-AUC: 0.0227
[5]; measured here: PEO4 Z-AUC
  Z-AUC: 0.306
[6]; HiBiT
  activity change, negative = inhibition: -5.45% (inactive)
